Assay outcomes deposited in PubChem by National Center for Advancing Translational Sciences (NCATS).
Hits are enriched below; roughly 4.7% of the tested compounds scored in any of these assays.
NTMT1 inhibitor: Primary qHTS for Inhibitors of N-terminal methyltransferase 1 (NTMT1): MTaseGlo Assay | N-terminal Xaa-Pro-Lys N-methyltransferase 1 (Homo sapiens), Q9BV86 | NTMT1 MTase-Glo SAH luminescence, purified enzyme | Potency, µM (series often up to 114 µM), usual class: inhibitors | actives 2.5% (n = 59,000) | AID 1645870, 2021; note: nearly all actives have a fitted effect of over 65% in size
Target sequence (Q9BV86 whole entry, looked up): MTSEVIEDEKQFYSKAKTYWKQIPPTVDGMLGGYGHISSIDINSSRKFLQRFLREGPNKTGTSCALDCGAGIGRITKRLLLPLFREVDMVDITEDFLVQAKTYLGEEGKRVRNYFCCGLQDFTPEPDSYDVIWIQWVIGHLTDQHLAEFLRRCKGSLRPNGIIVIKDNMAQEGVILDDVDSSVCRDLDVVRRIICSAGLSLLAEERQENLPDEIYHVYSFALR
DRV1 agonist: qHTS for Agonists of Human Resolvin D1 Receptor DRV1; activation, % at 76.9 µM; CHO-K1 GPR32 beta-arrestin PathHunter luminescence, 90 min; zero percent set by DMSO-only wells; actives 2.5% (n = 48,000); AID 1346428, 2018;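 active = activation of at least 60% and not above a set upper limit, about 1 call in 100 departs from these limits; inconclusive = activation of 40% to 60%, or above that upper limit; inactive = activation under 40%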
Target sequence (O75388 whole entry, looked up): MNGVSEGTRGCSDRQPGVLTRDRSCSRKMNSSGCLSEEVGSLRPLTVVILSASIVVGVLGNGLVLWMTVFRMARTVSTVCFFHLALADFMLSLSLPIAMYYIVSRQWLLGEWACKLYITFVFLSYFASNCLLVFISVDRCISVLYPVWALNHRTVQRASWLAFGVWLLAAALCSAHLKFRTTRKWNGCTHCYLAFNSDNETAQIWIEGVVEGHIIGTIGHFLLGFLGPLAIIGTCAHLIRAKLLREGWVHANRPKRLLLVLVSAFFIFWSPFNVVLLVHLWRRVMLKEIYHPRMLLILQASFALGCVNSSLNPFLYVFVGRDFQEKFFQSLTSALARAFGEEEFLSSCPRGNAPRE
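PathHunter beta-arrestin recruitment in CHO-K1 cells stably expressing ProLink-tagged GPR32. Cells were exposed to compound for 90 min at 37 C, then chemiluminescence was read after 1 h detection at ambient temperature; DMSO served as basal control.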
HTT prom inh: Primary qHTS for Identification of Small Molecule Inhibitors of Huntingtin Promoter Activity; Potency, µM (doses to about 57.5 µM), usual class: inhibitors; HEK293 HTT promoter firefly luciferase reporter, 24 h; actives 0.93% (n = 48,000); note: nearly all actives have a fitted effect of over 50% in size
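HEK293 Fluc reporter, 2,500 cells/well, 24 h pre-culture; cpds up to 57.5 uM final, 24 h 37 degrees C; Dual-Glo, 10 min RT; normalized vehicle = 0%, zero RLU = -100%.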
FH mod: Identification of activators of human fumarate hydratase by quantitative high-throughput screening | AID 1347055, 2019 | Fumarate hydratase, mitochondrial (Homo sapiens), P07954 | actives 0.22% (n = 54,000) | Potency, µM (titrated, usually from 79.9 µM), hits mostly inhibitors | FH coupled MDH/diaphorase resazurin fluorescence, 15 min; note: the screen sought activators but most active calls are inhibition curves; nearly all actives have a fitted effect of over 45% in size
HTT-AS act: Primary qHTS for Identification of Small Molecule Activators of Huntingtin-Antisense Promoter Activity | actives 0.24% (n = 48,000) | AID 1508624, 2021 | HEK293 HTT-AS promoter firefly luciferase reporter, 24 h; response scale: percent change from vehicle, -100% = no light | Potency, µM (titrated, usually from 57.5 µM), usual class: activators; note: nearly all actives have a fitted effect of over 55% in size
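Quantitative HTS used concentration series of up to 57.5 uM final on HEK293 luciferase reporter cells, 24 h at 37 degrees C. Readout was Dual-Glo firefly luminescence.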
A number is an active result; . = inactive; ? = inconclusive; / = no result shown; ! = a repeat was not active; [ ] = another dose, or the depositor's remark. Unless noted, calls come from the whole dose curve; as a rule, active = well fitted curve in the direction sought with a large enough effect; inconclusive = small, poorly fitted or top-dose-only effect, or another doubt; inactive = no such curve, though single readings can be large; an effect the other way counts as inactive or inconclusive.

SMILES	NTMT1 inhibitor	DRV1 agonist	HTT prom inh	FH mod	HTT-AS act
Oc1c(C(c2ccc(Cl)cc2Cl)N2CCN(c3ccccc3)CC2)sc2nc(-c3ccco3)nn12 (centres undefined)	.	.	.	?	.
CC(C)(C)c1ccc(C(=O)Nc2ccc(OCc3cc(=O)n4ccsc4n3)cc2)cc1	.	87	.	.	.
Cc1ccc(NS(=O)(=O)c2cc3c(cc2N[C@@H](C)CO)NC(=O)CC3)cc1Cl	.	/	/	.	/
CC(=O)c1ccc(NC(=O)CSc2nccn2Cc2ccco2)cc1	.	.	.	.	3.16µM
CCN(CC)C(=S)SSC(=S)N(CC)CC	3.5µM!	92!	?	?	.
COc1ccc(-c2cn3nc(N4CCCC(C(=O)Nc5ccc(C)c(C)c5)C4)sc3n2)cc1 (centres undefined)	.	.	.	.	.
CCC1CCCCN1CCCNC(=O)c1cc2c(Cl)nc3ccc(C)cc3c2s1 (centres undefined)	28.2µM	.	.	.	.
COc1ccc(N(Cc2ccccc2)C(=O)c2nc(SC)ncc2Cl)cc1	.	.	20µM	.	.
CCOC(=O)c1[nH]c(C)c(CCC(=O)NCc2ccc(N(C)C)cc2)c1C	.	.	.	.	.
COc1cccc(Cc2nc3ccccc3nc2SCC(=O)N2CCCCC2C)c1 (centres undefined)	.	.	?	.	.
COCCn1c(-c2ccccc2)c(C)n2c3c(=O)n(C)c(=O)n(C)c3nc12	?	.	.	.	.
Cc1ccc(NC(=O)c2nnn(Cc3cccc(C(F)(F)F)c3)c2N)c(C)c1	.	93.4	.	.	.
CC(C)(C)OC(=O)CN(Cc1ccc(Cl)cc1)Cc1ccc([N+](=O)[O-])s1	?	/	.	.	.
O=C1CCCC2=C1C(c1ccccc1Br)N=C(Nc1nc3ccccc3o1)N2 (centres undefined)	.	/	/	.	/
CC(C)c1nn2c(=O)cc(COC(=O)c3ccccc3Cl)nc2s1	.	.	.	.	?
CCc1ccccc1NC(=O)c1sc(-n2nc(C)c(Cc3ccccc3)c2C)nc1C	?	.	.	.	.
CCC(=O)Nc1ccc(-c2nc3ncccc3o2)cc1C	.	?	.	.	11.2µM
CCc1nc2ccccc2n1CCCCOc1ccc(C)cc1	.	?	?	.	.
Cc1[nH]cnc1-c1ccc(Cl)cc1	.	.	.	.	.
COc1ccc(NC(=O)Nc2nnc(C)s2)cc1	.	.	.	.	11.2µM
Cc1ccc(C(=O)Nc2ccc3oc(-c4ccccc4C)nc3c2)cc1	.	76	.	.	.
Cc1ccc(S(=O)(=O)Nc2nc3n(n2)C(c2ccc(Cl)cc2)C=C(c2ccccc2)N3)cc1 (centres undefined)	35.5µM	88.5	.	?	.
O=S(=O)(Nc1nc2n(n1)C(c1ccccc1)C=C(c1ccc(Cl)cc1)N2)c1ccccc1 (centres undefined)	.	72.2	.	?	.
CCOC(=O)c1c(NC(=O)COc2ccc(OC)cc2)sc(C(=O)N(CC)CC)c1C	.	.	11µM	?	.
Cc1cc(-c2nc3ncccc3o2)ccc1NC(=O)COc1ccc(C(C)(C)C)cc1	.	.	.	.	.
SMILES	NTMT1 inhibitor	DRV1 agonist	HTT prom inh	FH mod	HTT-AS act
Cc1ccccc1C(=O)Nc1sc2c(c1C(=O)O)CCC(C(C)(C)C)C2 (centres undefined)	.	.	2.8µM	?	.
COc1ccccc1NC(=O)Cn1c(=O)n(Cc2nc(-c3ccccc3)no2)c(=O)c2ccccc21	.	.	.	.	.
COc1cc2c(cc1NC(=O)C(C)Oc1ccccc1)oc1ccccc12 (centres undefined)	.	.	.	.	3.98µM
COc1ccc(NC(=O)c2c(NCc3sccc3C)sc3c2CCCCC3)c(OC)c1	.	.	.	.	.
COc1ccc(N2CCN(C(=O)CCc3c(C)nc4cc(-c5ccc(Cl)cc5)nn4c3C)CC2)cc1	.	.	0.32µM	.	.
COc1ccc(-c2nc(CSCC(=O)N3CCN(c4ccccc4F)CC3)c(C)o2)cc1	.	.	28.2µM	?	.
CCCC(O)c1nc2ccccc2n1CCCCOc1ccc(OC)cc1 (centres undefined)	.	90.8	.	.	.
COc1ccc(NC(=O)c2c(C)oc3ccc(O)c(CN4CCCC(C)C4)c23)cc1 (centres undefined)	/	61.2	/	/	/
CCOc1cc(OCC)c(C(=O)CCC(=O)O)cc1OCC	.	.	.	.	.
O=C(CN1CCN(Cc2ccccc2Cl)C1=O)NCCc1ccc(Cl)cc1	.	71.1	.	.	.
O=C(Nc1ccc(O)c(-c2nc3ccccc3o2)c1)c1ccco1	.	84.1	.	.	.
COc1cc(OC)c(NS(=O)(=O)c2ccc3c(c2)CCCN3C(C)=O)cc1Cl	?	.	?	.	.
Cc1cccc(NC(=O)Cn2c(=O)oc3cc(S(=O)(=O)N4CCCCCC4)ccc32)c1	.	.	10µM	.	.
CC(=O)NC(c1ccco1)c1cc(Cl)c2ccc(N3CCCCC3)nc2c1O (centres undefined)	.	/	/	/	/
CCOc1ccc(CNC(=O)Cn2nc(N3CCN(c4ccccc4)CC3)ccc2=O)cc1	.	.	.	.	.
COc1ccc(N2CCN(c3oc(/C=C/c4ccccc4OC)nc3C#N)CC2)cc1	89.1µM	.	.	.	.
CC(=O)N1CCCc2cc(S(=O)(=O)N3CCC(C(=O)Nc4ccc(C)cc4Cl)CC3)ccc21	.	.	?	.	.
CCS(=O)(=O)N1CCc2cc(C(=O)NCCc3ccccc3)ccc21	89µM	.	.	.	?
Cc1ccc(Cl)cc1-n1ncc2c(NCCc3ccccc3)ncnc21	.	101	.	.	?
Cc1cc(C)cc(C(=O)Nc2c(C(=O)Nc3ccccc3F)oc3ccccc23)c1	.	.	.	.	.
O=C(CN1C(=O)C2(CCCC2)NC[C@H]1c1cc(F)cc(F)c1)Nc1ccc2c(c1)C[C@@]1(C2)C(=O)Nc2ncccc21	.	/	.	.	.
Cc1nn(CC(=O)NCc2ccc(N(C)C)cc2)c(=O)c2nn(-c3ccccc3)c(C)c12	?	.	.	.	.
Cc1ccc(-n2cc(-c3ccccc3)nc2S(=O)(=O)CC(=O)Nc2ccc(F)cc2)cc1	.	.	.	?	3.16µM
CC(C)=CCCC1(C)C2CCC1(C)C(O)C2 (centres undefined)	.	/	/	.	/
COc1ccc(-c2nc3ccccc3s2)cc1NC(=O)c1cccc([N+](=O)[O-])c1C	?	.	.	.	2µM
CCOC(=O)N1CCc2c(sc(NCc3sccc3C)c2C(=O)Nc2ccccc2OCC)C1	.	62.6	?	.	.
